Measured values from publication PMC4336329 (PLoS ONE, 2015).
The whole screen tested about 310,000 compounds, of which about 14,000 (4.5%) showed an effect of 50% or more. The effect is printed as a negative number. What follows is part of a selection rich in strong results, with near analogues and random picks from the rest.

Each molecule was assayed against human ether-à-go-go-related gene (hERG) potassium channel (human, UniProt Q12809) (assay: primary screen, population patch clamp on CHO cells stably expressing hERG; higher = less effect of the substance).
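Further: peak tail current of the secondary pulse compared with the same well before compound.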

Chain of human ether-à-go-go-related gene (hERG) potassium channel (Q12809 whole entry, looked up): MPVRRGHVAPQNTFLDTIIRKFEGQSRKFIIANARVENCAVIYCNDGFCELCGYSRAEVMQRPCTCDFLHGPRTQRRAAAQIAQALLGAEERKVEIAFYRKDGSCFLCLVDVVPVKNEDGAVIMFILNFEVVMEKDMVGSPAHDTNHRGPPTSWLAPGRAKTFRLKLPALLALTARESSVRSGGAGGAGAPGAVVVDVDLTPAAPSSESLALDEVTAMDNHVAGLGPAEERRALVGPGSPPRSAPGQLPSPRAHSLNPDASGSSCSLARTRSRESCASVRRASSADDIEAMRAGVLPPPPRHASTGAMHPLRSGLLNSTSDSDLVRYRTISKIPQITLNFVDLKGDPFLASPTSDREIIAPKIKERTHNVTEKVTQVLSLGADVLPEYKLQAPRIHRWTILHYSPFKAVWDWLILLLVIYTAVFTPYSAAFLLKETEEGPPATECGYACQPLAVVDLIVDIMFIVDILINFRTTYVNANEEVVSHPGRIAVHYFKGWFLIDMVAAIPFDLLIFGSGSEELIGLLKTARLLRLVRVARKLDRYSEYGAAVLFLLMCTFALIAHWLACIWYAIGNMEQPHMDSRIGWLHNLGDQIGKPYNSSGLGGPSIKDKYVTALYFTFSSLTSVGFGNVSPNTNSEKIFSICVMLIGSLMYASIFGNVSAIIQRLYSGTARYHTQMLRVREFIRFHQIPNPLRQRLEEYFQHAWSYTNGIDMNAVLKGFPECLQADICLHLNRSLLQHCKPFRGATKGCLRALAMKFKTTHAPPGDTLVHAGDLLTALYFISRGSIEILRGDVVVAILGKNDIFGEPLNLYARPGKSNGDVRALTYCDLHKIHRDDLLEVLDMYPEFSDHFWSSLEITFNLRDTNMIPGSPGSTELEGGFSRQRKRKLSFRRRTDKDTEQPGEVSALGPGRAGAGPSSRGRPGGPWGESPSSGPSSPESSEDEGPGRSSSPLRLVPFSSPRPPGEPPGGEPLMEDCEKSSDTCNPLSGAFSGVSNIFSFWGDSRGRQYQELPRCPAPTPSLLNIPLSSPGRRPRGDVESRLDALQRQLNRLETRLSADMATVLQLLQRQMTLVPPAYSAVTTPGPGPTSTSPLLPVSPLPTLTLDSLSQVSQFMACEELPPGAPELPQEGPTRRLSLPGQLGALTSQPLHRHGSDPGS

Row | SMILES | hERG current change (%, negative = inhibition) at 10uM [%]
1 | Cc1nc(SCC(=O)Nc2cccc(C(=O)O)c2)n[nH]1 | 24.9
2 | N=c1c(S(=O)(=O)c2ccc(Cl)cc2)cc2c(=O)n3ccccc3nc2n1CC1CCCO1 (centres unmarked) | -13.3
3 | CCn1c(SCC(=O)N2CCCCC2C)nc2ccsc2c1=O (centres unmarked) | -11.5
4 | COc1ccc(-c2sc(Nc3ccccc3)n[n+]2-c2ccc(F)cc2)cc1Br.[Cl-] | 4.03
5 | CC(C)OC(=O)NCCOC(=O)Nc1ccccc1Cl | 21.6
6 | C=C1CCN([C@@H](C)C(=O)NCc2ccc(OC)cc2)S(=O)(=O)c2ccccc21 | -6.66
7 | COc1cccc(CN2CCN(C(=O)c3ccc(-c4ccccc4)cc3)CC2)c1 | -38.3
8 | Cc1ccc(C)c(NC(=S)NC(C)C(c2cccs2)N2CCOCC2)c1 (centres unmarked) | 8.4
9 | CCc1ccc2nc(N3CCC(C(=O)N4CCC5(CC4)OCCO5)CC3)sc2c1 | -42.5
10 | COc1ccc(N2CC(C(=O)Nc3nc(-c4ccccc4)c(C(C)=O)s3)CC2=O)c(OC)c1 (centres unmarked) | -0.242
11 | Cc1ccnc(NC(=O)CCC(=O)N(CC(=O)NC(C)(C)C)C2CCCC2)c1 | 1
12 | CC(C)C(c1nnnn1Cc1ccccc1)N1CCN(Cc2ccc3c(c2)OCO3)CC1 (centres unmarked) | -52
13 | Cc1cc(C)nc(/N=C(\N)Nc2cccc([N+](=O)[O-])c2)n1 | -28.7
14 | CCOc1ccccc1NC(=O)CN1CCN(C(=O)C2CCCO2)CC1 (centres unmarked) | -10.6
15 | NC(=O)c1ccc(NC(=O)CN2CCN(C(=O)c3ccco3)CC2)cc1 | -3.09
16 | CC(=O)N1CC(C)Sc2ccc(S(=O)(=O)NCc3ccc(F)cc3)cc21 (centres unmarked) | -49.6
17 | Cc1nc(C(=O)NNC(=O)Nc2ccc(Cl)cc2)cs1 | -0.711
18 | N#CCOC(=O)c1c2c(nc3ccccc13)CCC2 | -23.1
19 | CN1C[C@@H]2C(c3ccccc3)C3(c4ccc(C#N)cc4)CC2(C3)[C@H]1c1ccccc1 (some centres unmarked) | -32.5
20 | CN1CCCC(OC(=O)COc2ccc(Br)cc2)C1.Cl (centres unmarked) | -12.8
21 | COc1ccc(Cl)cc1NC(=O)C(C)Sc1nncn1C (centres unmarked) | 0.256
22 | Cl.O=C(CN1CCCC1)Nc1ccc(OC(F)(F)F)cc1 | -41.1
23 | O=C(NC1CCCCCC1)C1CCN(S(=O)(=O)c2c(Cl)cccc2Cl)CC1 | 11.6

Row | SMILES | hERG current change (%, negative = inhibition) at 10uM [%]
24 | CC(C)(C)OC(=O)N1CCC(c2c(C(=O)O)cnn2-c2ccccc2)CC1 | 11
25 | Cc1cc(C(=O)O)c(S(C)(=O)=O)s1 | -1.18
26 | CCOC(=O)N1CCN(Cc2nc3cc(NC(=O)c4ccco4)ccc3n2CC)CC1 | -58
27 | O=C(N/N=C/c1ccc(O)c(O)c1)NC12CC3CC(CC(C3)C1)C2 | -11.8
28 | COc1cccc(CN2CC(C(=O)NCCCc3ccc(C)cc3)CCC2=O)c1 (centres unmarked) | -28.4
29 | O=C(CCc1ccccc1)N1CCN(c2ccccn2)CC1 | -9.9
30 | CCOc1cccc(=[NH+]C2CCCCC2)c2c(C)[nH]c(C)c12.[O-][Cl+3]([O-])([O-])[O-] | -70.3
31 | Cc1cccc(C)c1NC(=O)C1CCCN1S(=O)(=O)c1ccc(-c2ccc(=O)[nH]n2)s1 (centres unmarked) | -68.2
32 | Cc1ccc(S(=O)(=O)N2CCN(C(=O)CCOc3cc(C)ccc3C)CC2)cc1 | -32.8
33 | O=C(CSc1ncn[nH]1)Nc1ccc2c(c1)OCCO2 | -26.9
34 | O=C(c1ccccc1)N1CCN(Cc2cccc(Oc3ccccc3)c2)CC1 | -50.1
35 | CC(=O)Nc1ccc(S(=O)(=O)N(c2cccnc2)S(=O)(=O)c2ccc(NC(C)=O)cc2)cc1 | -3.89
36 | O=C(NCCN1CCOCC1)c1cc(-c2cccc(Cl)c2)on1 | -4.73
37 | C[N+]1=C(/C=C/Nc2ccccc2)C(C)(C)c2ccccc21.[O-][Cl+3]([O-])([O-])[O-] | -81.8
38 | NCCCC[C@H]1CN=C(N)N1CCCCC1CCCCC1 | -3.84
39 | COc1ccc(OC)c(NC(=O)NNC(=O)c2cc3occc3[nH]2)c1 | 14.3
40 | CC1(C)NC(C)(C)c2nonc2/C1=N\O | -1.78
41 | CCN(CC)c1nc(N2CCN(C)CC2)nc2ccccc12.Cl | -44.3
42 | CC1(OC(=O)CCc2ccccc2)C(=O)C=C2C=C(c3ccc(C#N)cc3)N(c3ccccc3)C=C2C1=O (centres unmarked) | 14.3
43 | CCOc1cc(-c2nccc3cc(OC)c(OC)cc23)cc(OCC)c1OCC | -46.8
44 | COc1ccc([N+](=O)[O-])cc1NC(=O)COC(=O)Cc1cc(OC)c(OC)c(OC)c1 | -17.8
45 | O=C1N=C(N2CCOCC2)S/C1=C\c1ccc(-c2ccccc2Cl)o1 | -15.3
46 | CC1CCN(c2ccc(/C=N\Nc3nncn3N)cc2[N+](=O)[O-])CC1 | -5.89

Row | SMILES | hERG current change (%, negative = inhibition) at 10uM [%]
47 | CN(C)S(=O)(=O)c1cccc(NC(=O)COc2ccc3ccccc3c2)c1 | -7.08
48 | COc1ccc(C(=O)N2CCN(Cc3ccccc3[N+](=O)[O-])CC2)cc1.O=C(O)C(=O)O | -58.9
49 | CCn1c(N2CCN(C(=S)NCCc3ccccc3)CC2)nc2ccccc21 | -50
50 | Cc1nc2ccccc2n1C1CCN(CC(=O)NCc2ccc(F)cc2)CC1 | -58
51 | Cc1ccc2oc(=O)n(CC(=O)O)c2c1 | 23.8
52 | CS(=O)(=O)N1CCC(C(=O)Nc2cccc(C(F)(F)F)c2)CC1 | -14.2
53 | COc1cccc(SCC(=O)N2CCN(c3ccccc3)CC2)c1 | -1.23
54 | COc1cc(C(=O)N2CCN(C3CCC(C)CC3)CC2)cc(OC)c1OC.O=C(O)C(=O)O (centres unmarked) | 8.29
55 | Cc1oc(-c2ccccc2F)nc1CS(=O)CC(=O)NCc1cccs1 (centres unmarked) | -12
56 | Cl.O=C(CCCN1CCC(O)(c2cccc(C(F)(F)F)c2)CC1)c1ccc(F)cc1 | -75.6
57 | O=C(NNC(=O)c1cccs1)c1ccc(Br)o1 | 15.8
58 | CC(C)CCN(CC(=O)NC1CCCC1)C(=O)C(=O)Nc1ccc2c(c1)OCCO2 | 11
59 | CCOc1cc(CNC2CCCC2)cc(Cl)c1OCc1ccccc1.Cl | -10.3
60 | CSc1ccc(CN(C)CC(=O)NCc2ccccc2)cc1 | -52.5
61 | O=C(CN1C(=O)S/C(=C\c2ccc(C(=O)O)cc2)C1=O)Nc1ccccc1 | 19
62 | CC(C)CN1CCN(Cc2cnc(-c3ccc(Cl)cc3)nc2)CC1CCO (centres unmarked) | -67.2
63 | COCCCNCC#CCOc1ccc(OC)cc1.O=C(O)C(=O)O | 0.922
64 | CCOC(=O)/C(=N\Nc1ncnc2ccccc12)c1ccc(OC)cc1 | 15
65 | CC(C)OC(=O)c1cc(NC(=O)C2C3C=CC(O3)C2C(=O)O)cc(C(=O)OC(C)C)c1 (centres unmarked) | -1.28
66 | Cc1cccc(OCC(O)CN2CC3(C)CC2CC(C)(C)C3)c1 (centres unmarked) | -67.6
67 | COCCNC(=O)c1sc2nc(-c3ccccc3)cn2c1C | -11.5
68 | NC(=O)NCCCC(=O)OCC(=O)c1ccc2ccccc2c1 | 13.4
69 | COc1cccc(C2c3[nH]c4ccccc4c3CCN2Cc2cnn(C)c2)c1 (centres unmarked) | -69.6

Row | SMILES | hERG current change (%, negative = inhibition) at 10uM [%]
70 | CN(C)S(=O)(=O)c1cccc(COC(=O)CCNC(=O)c2ccc([N+](=O)[O-])cc2)c1 | -55.2
71 | Cc1c(C(=O)N2CCN(c3ccccn3)CC2)sc2ncnc(N3CCN(c4ccccc4)CC3)c12 | -32.8
72 | Cc1ccccc1NC(=O)c1cccc(S(=O)(=O)Oc2ccc([N+](=O)[O-])cc2)c1 | -24.5
73 | COc1ccc(NC(=O)COC(=O)C2CC(=O)N(Cc3ccc(C)cc3)C2)cc1 (centres unmarked) | -12.7
74 | COC(=O)c1c(C(=O)OC)c2n(c1C)CCS2 | 3.54
75 | Cc1ccc2c(c1)c1nc3ccccc3nc1n2C | 21.3
76 | CCN(CC)C(=O)C1CCCN(C/C=C/c2ccccc2[N+](=O)[O-])C1 (centres unmarked) | -33
77 | COc1cccc(Cn2c(=O)oc3ccccc32)c1 | 4.3
78 | COc1ccc(CNCCc2ccc3c(c2)OCO3)cc1Br.O=C(O)C(=O)O | -50.5
79 | Nc1cc2c(cc1[N+](=O)[O-])OCCO2 | 5.64
80 | O=C(NCCC1CCCCN1S(=O)(=O)c1ccc(F)cc1)C(=O)NCc1ccccn1 (centres unmarked) | -11.9
81 | CCCCCOC(=O)Cn1c(=O)oc2ccccc21 | 0.0173
82 | COc1ccc(CCC(=O)N2CCN(C(=O)c3ccccc3)CC2)cc1 | 5.76
83 | S=C(Nc1ccc(Cl)cc1)NC1CC2CCCC(C1)N2C1CC1 (centres unmarked) | -32.9
84 | CC(=O)Nc1c(O)nc(SCC(=O)Nc2cccc(C)c2)[nH]c1=O | 14.8
85 | COc1ccc(Oc2ccccc2/C=N/O)cc1 | 4.99
86 | Cc1cc(NC(=O)C2CCCN(S(=O)(=O)c3c(C)noc3C)C2)n[nH]1 (centres unmarked) | -16.1
87 | Cc1cc(C)n(CC(=O)N2CCCC(N3CCN(Cc4ccc5c(c4)OCO5)CC3)C2)n1 (centres unmarked) | -14.2
88 | CCOc1cccc(CN2CCN(CCc3ccccc3)C(CCO)C2)c1O (centres unmarked) | -69.7
89 | CN1C2CCC1CC(NC(=O)c1ccc([N+](=O)[O-])cc1)C2 (centres unmarked) | 3.81
90 | COc1ccc(NC(=S)NC2CC3CCC(C2)N3Cc2ccco2)cc1 (centres unmarked) | -30.1
91 | OCC1(Cc2ccccc2)CCN(C2CCN(c3ccccc3F)CC2)CC1 | -68.8
92 | CCCCN1C(N)=NC[C@@H]1C(C)O (some centres unmarked) | 15.9
